# Values without a mark were called inactive. No rule for the calls is given here.
# Target: Pantothenate synthetase (Mycobacterium tuberculosis (strain ATCC 25618 / H37Rv)) (UniProt P9WIL5)
# Experiment: Recombinant Mtb pantothenate synthetase (PanC) inhibitors, coupled enzyme, confirmatory (AID 375);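 also: 0% = full reaction with vehicle and 100% = no enzyme background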
# Details: coupled enzyme assay; at 10 µM, active compounds read high
# Pantothenate synthetase (Mycobacterium tuberculosis (strain ATCC 25618 / H37Rv)), sequence (P9WIL5 whole entry, looked up): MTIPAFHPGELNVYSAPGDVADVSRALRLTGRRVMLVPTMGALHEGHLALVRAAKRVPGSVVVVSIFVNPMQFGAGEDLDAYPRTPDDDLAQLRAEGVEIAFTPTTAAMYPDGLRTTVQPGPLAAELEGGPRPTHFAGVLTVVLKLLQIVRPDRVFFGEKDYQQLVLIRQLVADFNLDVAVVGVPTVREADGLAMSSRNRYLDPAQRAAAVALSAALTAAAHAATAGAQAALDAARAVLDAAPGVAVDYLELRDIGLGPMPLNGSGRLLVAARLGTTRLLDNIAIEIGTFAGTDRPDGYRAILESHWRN
row,SMILES,inhibition
1,CCOC(=O)c1cn(CC)c2cc(N3CCOCC3)c(F)cc2c1=O,0%
2,O=C(CSc1ncccn1)c1ccccc1Br,7%
3,COc1ccc(C)cc1S(=O)(=O)N1CCN(S(=O)(=O)c2cc(C)ccc2OC)CC1,5%
4,O=C(CN1C(=O)CCSc2ccccc21)Nc1ccc2c(c1)OCO2,2%
5,COc1ccccc1C(=O)Nc1nc2ccc(S(C)(=O)=O)cc2s1,0%
6,CCOC(=O)C1CSc2[nH]c(=O)sc2C1c1ccccc1 (stereo not given),0%
7,O=C(NCCCN1CCOCC1)c1ccc(CS(=O)(=O)c2c(Cl)cccc2Cl)o1,0%
8,COC(=O)CCC(=O)Nc1cccc(Br)c1,0%
9,CCOC(=O)c1ccccc1NC(=O)COC(=O)C1=COCCO1,0%
10,Cc1noc(C)c1C(=O)OCC(=O)Nc1ccccc1C(=O)NC(C)c1ccccc1 (stereo not given),14%
11,O=S(=O)(c1ccc(Oc2ccc(-c3nnco3)cc2)nc1)N1CCC(Cc2ccccc2)CC1,0%
12,CN(c1ccccc1C(=O)N1CCN(c2cccc(Cl)c2)CC1)S(C)(=O)=O,0%
13,CCCc1nnc(NC(=O)CCC(=O)N2CCN(CCOc3ccc(C)cc3)CC2)s1,5%
14,CCOC(=O)C(NC(=O)CC)(Nc1ccc(S(=O)(=O)Nc2onc(C)c2C)cc1)C(F)(F)F (stereo not given),0%
15,CCN(CCCNS(=O)(=O)c1ccc2c(c1)oc(=O)n2C)c1cccc(C)c1,0%
16,O=C(NCc1cccnc1)c1ccc(Cl)c(Cl)c1,0%
17,COC(=O)C(NC(C)=O)(Nc1nc2ccc(S(C)(=O)=O)cc2s1)C(F)(F)F (stereo not given),0%
18,O=C(Nc1ccccc1C(=O)N1CCOCC1)c1cccc(S(=O)(=O)N2CCCC2)c1,0%
19,Cc1ccc2nc(NC(=O)CN(C)S(=O)(=O)c3cccc4nsnc34)sc2c1,0%
20,COc1cc2c(cc1OC)C(C)N(C(=O)c1cc3n(n1)C(C(F)(F)F)CC(c1ccco1)N3)CC2 (stereo not given),6%

row,SMILES,inhibition
1,N#CC1=C(N)Oc2n[nH]c(-c3ccncc3)c2C1c1ccsc1 (stereo not given),0%
2,N#Cc1nc(COc2ccccc2Cl)oc1N1CCCCCC1,0%
3,COc1ccc(N2CCN(C(=O)CSc3nnc4n3C(C)(C)Cc3ccccc3-4)CC2)cc1,0%
4,CCCCCn1c(=O)[nH]c2cc(C(=O)NCCCN3CCCCC3)ccc2c1=O,3%
5,CCn1c(SCC(=O)Nc2ccc(C(C)=O)cc2)nc2ccccc21,3%
6,CCN(CC)CCNC(=O)C1CCN(S(=O)(=O)N2CCCCC2)CC1,0%
7,CS(=O)(=O)c1ncc(Cl)c(C(=O)Nc2ccc(N3CCOCC3)cc2)n1,2%
8,CCOC(=O)C1CCCN(C(=O)c2cc3c(=O)n4cccc(C)c4nc3n2C)C1 (stereo not given),0%
9,C=CCc1ccccc1OCCCCN1CCCC1,0%
10,CCOC(=O)c1[nH]c(CSc2nnc(-c3ccncc3)n2CCOC)c(C(=O)OCC)c1C,3%
11,Cc1ccc(C(=O)CC2(O)C(=O)N(CN3CCOCC3)c3ccccc32)cc1 (stereo not given),7%
12,CC(=O)N[C@@H](CS)C(=O)O,0%
13,O=S(=O)(c1cccc(-c2nnco2)c1)N1CCCC1,0%
14,CCOC(=O)c1cc2c(=O)n3ccccc3nc2n(CC(C)C)c1=NC(=O)c1ccco1,0%
15,Cc1cc(C(=O)Nc2nnc(C(F)(F)F)s2)no1,0%
16,CC(C)CN(CC(C)C)C(=O)C12CCC(C)(C(=O)C1)C2(C)C (stereo not given),3%
17,COc1ccc(Cl)c(NCCC(=O)O)c1,0%
18,O=C(CSc1nnc(Cc2cccs2)n1Cc1ccco1)Nc1cccc(Cl)c1,0%
19,CC(C)(C)NC(=O)NC(=O)COc1ccccc1C#N,3%
20,Fc1ccc(C(c2nnnn2Cc2ccco2)N2CCN(C3CCCCC3)CC2)cc1 (stereo not given),0%

# Source: PubChem BioAssay
